Measured values taken from PubChem BioAssay (NCI).
About 79,000 compounds went through this panel and 15% of them were active in at least one assay; those are over-represented in the sample as a whole. Activity calls are given as the source filed them. No stated cut-off is given here; in the data, active means growth inhibition above about 70%; inactive means the rest.

Tests used:
[1] = NCI Yeast Anticancer Drug Screen. Data for the rad52 strain (AID 147);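 further: 0% = growth of vehicle-treated control cultures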; conditions: S. cerevisiae rad52 mutant growth inhibition, hits give high values
Outline: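 Genetically altered yeast (DNA damage repair defect) treated with compound; inhibition calculated relative to vehicle.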

[2] = NCI Yeast Anticancer Drug Screen. Data for the wt1 strain (AID 149);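 further: 0% = growth of vehicle-treated wt1 cultures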; conditions: S. cerevisiae wt1 strain (SPY 50644) growth inhibition, hits give high values
Outline: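 Readout: yeast growth inhibition, normalised to vehicle controls, in the wt1 strain exposed to test compounds.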

[3] = NCI Yeast Anticancer Drug Screen. Data for the rad50EPP+ strain (AID 151);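 further: 0% = growth of vehicle-treated control cultures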; conditions: S. cerevisiae rad50 mutant strain, hits give high values
Outline: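 Strain rad50EPP+; compound exposure; % growth inhibition vs vehicle.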

[4] = NCI Yeast Anticancer Drug Screen. Data for the mgt1 strain (AID 153); conditions: S. cerevisiae mgt1 mutant growth inhibition, hits give high values
Outline: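 Read-out: yeast growth inhibition vs vehicle control. Strain mgt1, drawn from a panel altered in DNA damage repair or cell cycle control.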

[5] = NCI Yeast Anticancer Drug Screen. Data for the rad50 strain (AID 155);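 further: 0% = growth of vehicle-only cultures of the same strain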; conditions: S. cerevisiae rad50 strain growth inhibition, hits give high values
Outline: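 Compounds were tested on a yeast strain with an engineered DNA damage repair alteration; the reported value is growth inhibition normalised to vehicle treatment.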

[6] = NCI Yeast Anticancer Drug Screen. Data for the mec2-1 strain (AID 157); conditions: S. cerevisiae mec2-1 strain, hits give high values
Outline: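 Cells of the genetically defined mec2-1 yeast strain are incubated with test compound. Inhibition of growth is calculated against vehicle-treated controls.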

[7] = NCI Yeast Anticancer Drug Screen. Data for the rad14 strain (AID 159);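 further: 0% = growth of vehicle-treated control cultures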; conditions: S. cerevisiae rad14 strain growth inhibition, hits give high values
Outline: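 Compound-treated yeast with a defined DNA-repair lesion; growth inhibition normalised to vehicle-treated cultures.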

[8] = NCI Yeast Anticancer Drug Screen. Data for the sgs1 mgt1 strain (AID 161);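 further: 0% = growth of cultures given vehicle only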; conditions: S. cerevisiae sgs1 mgt1 strain, hits give high values
Outline: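 Test agents were incubated with a DNA-repair-mutant yeast strain. Growth was then read and compared against vehicle-treated controls.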

[9] = NCI Yeast Anticancer Drug Screen. Data for the CLN2oe strain (AID 163);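 further: 0% = growth of vehicle-only control cultures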; conditions: S. cerevisiae CLN2oe strain, hits give high values
Outline: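 Strain altered in cell-cycle control, incubated with compound; growth compared to solvent-treated controls.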

[10] = NCI Yeast Anticancer Drug Screen. Data for the cln2 rad14 strain (AID 165);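 further: 0% = growth equal to vehicle treated cultures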; conditions: S. cerevisiae cln2 rad14 strain, hits give high values
Outline: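 The screen exposed genetically defined yeast (cln2 rad14) to test compounds and scored growth inhibition relative to vehicle-treated controls.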

[11] = NCI Yeast Anticancer Drug Screen. Data for the bub3 strain (AID 167); conditions: S. cerevisiae bub3 mutant strain, hits give high values
Outline: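 Growth of a checkpoint-deficient yeast mutant is measured after compound exposure. Values represent inhibition relative to vehicle.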

[12] = NCI Yeast Anticancer Drug Screen. Data for the wt2 strain (AID 169);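 further: 0% = growth of vehicle-treated yeast cultures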; conditions: S. cerevisiae wt2 strain growth inhibition, hits give high values
Outline: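 Steps: yeast strain treated with compound; growth recorded; inhibition calculated relative to cultures given vehicle alone.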

[13] = NCI Yeast Anticancer Drug Screen. Data for the mlh1 strain (AID 171);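 further: 0% = growth of vehicle-treated control cultures of the same strain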; conditions: S. cerevisiae mlh1 strain growth inhibition, hits give high values
Outline: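 Yeast screen: mutant strain plus compound, growth scored against vehicle control wells.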

[14] = NCI Yeast Anticancer Drug Screen. Data for the sgs1 strain (AID 173);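 further: 0% = growth of vehicle-only control cultures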; conditions: S. cerevisiae sgs1 mutant, hits give high values
Outline: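 Inhibition of yeast growth served as the measure. The mutant strain was treated with each compound, and growth was normalised to cultures receiving vehicle alone.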

[15] = NCI Yeast Anticancer Drug Screen. Data for the mlh1 rad18 strain (AID 175); conditions: S. cerevisiae mlh1 rad18 strain growth inhibition, hits give high values
Outline: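 Compound-treated yeast growth, normalised to vehicle controls. Strain bears defined DNA repair mutations.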

[16] = NCI Yeast Anticancer Drug Screen. Data for the rad18 strain (AID 177); conditions: S. cerevisiae rad18 mutant growth inhibition, hits give high values
Outline: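 Inhibition values reflect reduced yeast growth compared with vehicle-treated controls, using a strain engineered with a DNA damage repair defect.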

[17] = at 5.0 µM (retest, dose inferred, filed as 0.5)
[18] = at 50.0 µM (retest, dose inferred, filed as 5.0)

Measured: growth inhibition

O=C1C=C(CN(CCCl)CCCl)C(=O)C=C1CN(CCCl)CCCl
active: [15]; at 50.0 µM 73.6% | [16]; at 33.0 µM 86% | [16]; at 100.0 µM 90%
inactive: [1]; at 1.2 µM 0% | [1]; at 3.7 µM 0% | [1]; at 11.0 µM 4% | [1]; at 33.0 µM 14% | [1]; at 100.0 µM 46% | [2]; at 1.2 µM -3% | [2]; at 3.7 µM 0% | [2]; at 11.0 µM 1% | [2]; at 33.0 µM 3% | [2]; at 100.0 µM 4% | [3]; at 1.2 µM 1% | [3]; at 3.7 µM -2% | [3]; at 11.0 µM 0% | [3]; at 33.0 µM 3% | [3]; at 100.0 µM 13% | [4]; at 1.2 µM -5% | [4]; at 3.7 µM 0% | [4]; at 11.0 µM -1% | [4]; at 33.0 µM -1% | [4]; at 100.0 µM 0% | [5]; at 1.2 µM -1% | [5]; at 3.7 µM -1% | [5]; [17] 1% | [5]; at 11.0 µM 0% | [5]; at 33.0 µM 12% | [5]; [18] 32% | [5]; at 50.0 µM 14.8% | [5]; at 100.0 µM 35% | [6]; at 1.2 µM -5% | [6]; at 3.7 µM -8% | [6]; [17] 0% | [6]; at 11.0 µM -3% | [6]; at 33.0 µM 3% | [6]; [18] 12% | [6]; at 50.0 µM 26.1% | [6]; at 100.0 µM 15% | [7]; at 1.2 µM 1% | [7]; at 3.7 µM 4% | [7]; at 11.0 µM 9% | [7]; at 33.0 µM 28% | [7]; at 100.0 µM 61% | [8]; [17] -2% | [8]; [18] 24% | [8]; at 50.0 µM 35.2% | [9]; at 1.2 µM -7% | [9]; at 3.7 µM -8% | [9]; at 11.0 µM -11% | [9]; at 33.0 µM -7% | [9]; at 100.0 µM -12% | [10]; [17] -3% | [10]; [18] 8% | [10]; at 50.0 µM 7.6% | [11]; at 1.2 µM -2% | [11]; at 3.7 µM -6% | [11]; [17] -1% | [11]; at 11.0 µM -7% | [11]; at 33.0 µM -6% | [11]; [18] 8% | [11]; at 50.0 µM 1.95% | [11]; at 100.0 µM -9% | [12]; at 1.2 µM 0% | [12]; at 3.7 µM -3% | [12]; at 11.0 µM -1% | [12]; at 33.0 µM -1% | [12]; at 100.0 µM 4% | [13]; at 1.2 µM -1% | [13]; at 3.7 µM -1% | [13]; at 11.0 µM -1% | [13]; at 33.0 µM 2% | [13]; at 100.0 µM 6% | [14]; at 1.2 µM 0% | [14]; at 3.7 µM 1% | [14]; at 11.0 µM 1% | [14]; at 33.0 µM 12% | [14]; at 100.0 µM 28% | [15]; [17] 2% | [15]; [18] 36% | [16]; at 1.2 µM 4% | [16]; at 3.7 µM 13% | [16]; at 11.0 µM 29%

CCS(=O)(=O)[O][Sn]([CH2]C)([CH2]C)[O]S(=O)(=O)CC
active: [6]; [18] 85% | [6]; at 50.0 µM 77% | [11]; [18] 72% | [12]; at 100.0 µM 77% | [15]; [18] 87%
inactive: [1]; at 1.2 µM -49% | [1]; at 3.7 µM -43% | [1]; at 11.0 µM -29% | [1]; at 33.0 µM -15% | [1]; at 100.0 µM 50% | [2]; at 1.2 µM -47% | [2]; at 3.7 µM -43% | [2]; at 11.0 µM -39% | [2]; at 33.0 µM -25% | [2]; at 100.0 µM 61% | [3]; at 1.2 µM -47% | [3]; at 3.7 µM -43% | [3]; at 11.0 µM -51% | [3]; at 33.0 µM -33% | [3]; at 100.0 µM -35% | [4]; at 1.2 µM -3% | [4]; at 3.7 µM -1% | [4]; at 11.0 µM 1% | [4]; at 33.0 µM 18% | [4]; at 100.0 µM 61% | [5]; at 1.2 µM -4% | [5]; at 3.7 µM -19% | [5]; [17] 21% | [5]; at 11.0 µM 2% | [5]; at 33.0 µM -14% | [5]; [18] 68% | [5]; at 50.0 µM 48.5% | [5]; at 100.0 µM 56% | [6]; at 1.2 µM -5% | [6]; at 3.7 µM 3% | [6]; [17] 6% | [6]; at 11.0 µM 3% | [6]; at 33.0 µM 23% | [6]; at 100.0 µM 69% | [7]; at 1.2 µM -2% | [7]; at 3.7 µM 4% | [7]; at 11.0 µM 4% | [7]; at 33.0 µM 10% | [7]; at 100.0 µM 34% | [8]; [17] 15% | [8]; [18] 69% | [8]; at 50.0 µM 42.2% | [9]; at 1.2 µM -18% | [9]; at 3.7 µM -45% | [9]; at 11.0 µM -33% | [9]; at 33.0 µM -35% | [9]; at 100.0 µM 54% | [10]; [17] 2% | [10]; [18] 32% | [10]; at 50.0 µM 67% | [11]; at 1.2 µM -5% | [11]; at 3.7 µM -9% | [11]; [17] 1% | [11]; at 11.0 µM -8% | [11]; at 33.0 µM -1% | [11]; at 50.0 µM 55.7% | [11]; at 100.0 µM 55% | [12]; at 1.2 µM -32% | [12]; at 3.7 µM -21% | [12]; at 11.0 µM -26% | [12]; at 33.0 µM -4% | [13]; at 1.2 µM 1% | [13]; at 3.7 µM 5% | [13]; at 11.0 µM 16% | [13]; at 33.0 µM 28% | [13]; at 100.0 µM 52% | [14]; at 1.2 µM -4% | [14]; at 3.7 µM -9% | [14]; at 11.0 µM -3% | [14]; at 33.0 µM 7% | [14]; at 100.0 µM 51% | [15]; [17] 44% | [15]; at 50.0 µM 59.6% | [16]; at 1.2 µM -29% | [16]; at 3.7 µM -25% | [16]; at 11.0 µM -17% | [16]; at 33.0 µM -16% | [16]; at 100.0 µM 52%

c1cc2c(cc1C1OC[C@H]3[C@@H](c4ccc5c(c4)OCO5)OC[C@@H]13)OCO2 (stereo partly specified)
inactive: [1]; at 1.2 µM -9% | [1]; at 3.7 µM -16% | [1]; at 11.0 µM -3% | [1]; at 33.0 µM -1% | [1]; at 100.0 µM -6% | [2]; at 1.2 µM -1% | [2]; at 3.7 µM -6% | [2]; at 11.0 µM 1% | [2]; at 33.0 µM -20% | [2]; at 100.0 µM -8% | [3]; at 1.2 µM -7% | [3]; at 3.7 µM -16% | [3]; at 11.0 µM 3% | [3]; at 33.0 µM 16% | [3]; at 100.0 µM 2% | [4]; at 1.2 µM -4% | [4]; at 3.7 µM -9% | [4]; at 11.0 µM -2% | [4]; at 33.0 µM -5% | [4]; at 100.0 µM -5% | [5]; at 1.2 µM -16% | [5]; at 3.7 µM -19% | [5]; [17] 2% | [5]; at 11.0 µM -16% | [5]; at 33.0 µM -22% | [5]; [18] 3% | [5]; at 50.0 µM 15.3% | [5]; at 100.0 µM 8% | [6]; at 1.2 µM -2% | [6]; at 3.7 µM -4%
